Inconclusive results are not listed. Calls of active or inactive are those of the source. Unless noted, the call rests on the fitted dose curve; in most records, active means well fitted curve in the direction sought with a large enough effect in the repeat runs; inconclusive means weak or mixed curves; inactive means no such curve, though single readings can be large; an effect the other way counts as inactive or inconclusive.
What was measured:
[1] = qHTS assay to identify small molecule agonists of the vitamin D receptor (VDR) signaling pathway - cell viability counter screen (AID 743224); further: nearly all actives have a fitted effect of over 50% in size
Method in brief: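 Cells: VDR-bla, 2,000/well, settled 4 h. Treatment: compounds in DMSO, 16 h, 37C/5% CO2. Readout: CellTiter-Glo luminescence after 30 min RT.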

[2] = qHTS assay to identify small molecule antagonists of the vitamin D receptor (VDR) signaling pathway - cell viability counter screen (AID 743225); further: nearly all actives have a fitted effect of over 50% in size
Method in brief: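 VDR-bla HEK 293T cells, 4 h pre-incubation at 37C, then compound plus 1-alpha,25-dihydroxyvitamin D3 (3 nM final) for 16 h. After the beta-lactamase FRET read, CellTiter-Glo was added to the same wells; luminescence after 30 min at room temperature.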

[3] = qHTS assay to identify small molecule agonists of the NFkB signaling pathway (AID 1159509; active means well fitted curve in the direction sought with a large enough effect in the signal ratio in the repeat runs, not every such curve was filed as active; the % refers to the signal ratio)
Method in brief: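 Readout: FRET fluorescence, 405 nm excitation, 460/530 nm emission; beta-lactamase expression disrupts FRET. Cells: ME-180 stably carrying NF-kB-driven bla reporter. Compound exposure 5 hr, 37 C, 5% CO2.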

[4] = qHTS assay to identify small molecule agonists of the NFkB signaling pathway - cell viability counter screen (AID 1159515; calls by dose curve; further: nearly all actives have a fitted effect of over 55% in size)
Method in brief: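 Cells are seeded (2,000 NFkB-bla ME-180 per well), rested overnight, and dosed with DMSO-dissolved compounds for 5 hr at 37 C. Viability is then read by CellTiter-Glo luminescence after 30 min at room temperature.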

[5] = qHTS assay to identify small molecule agonists of the endoplasmic reticulum stress response signaling pathway (AID 1159516; active means well fitted activation curve with a large enough effect in the signal ratio in the repeat runs, not every such curve was filed as active; the % refers to the signal ratio)
Method in brief: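 Cells are seeded at 1,500 per well and incubated overnight. Compounds in DMSO are added for 5 hr at 37 C, then beta-lactamase FRET substrate for 2 hr at room temperature, and fluorescence at 460 and 530 nm is measured.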

[6] = qHTS assay to identify small molecule agonists of the endoplasmic reticulum stress response signaling pathway - cell viability counter screen (AID 1159517; calls by dose curve;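 further: HeLa cells carrying an ER stress response element beta-lactamase reporter; nearly all actives have a fitted effect of over 50% in size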)
Method in brief: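 Cytotoxicity of test compounds toward ESRE-bla HeLa cells was assessed after 5 hr exposure. The luminescent CellTiter-Glo signal was measured 30 min after reagent addition.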

[7] = qHTS assay to identify small molecule antagonists of the retinoid-related orphan receptor gamma (ROR-gamma) signaling pathway - cell viability counter screen (AID 1159520); further: nearly all actives have a fitted effect of over 50% in size
Method in brief: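 Tet-on ROR gamma CHO cells (1,000/well) were plated 4 hr, given compounds in DMSO for 2 hr at 37 C, then induced with 1 uM final doxycycline for 16 hr. Viability was read as ATP by CellTiter-Glo luminescence after 30 min.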

[8] = qHTS assay to identify small molecule agonists of the AP-1 signaling pathway - cell viability counter screen (AID 1159525; calls by dose curve; further: nearly all actives have a fitted effect of over 55% in size)
Method in brief: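 Each titration point was normalised to DMSO and tetra n-octyl ammonium bromide controls. The read was Cell Titer Glo luminescence after 30 min at RT, following 5 h compound exposure of ME-180 AP-1-bla cells at 37 °C.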

[9] = qHTS assay to identify small molecule agonists of the AP-1 signaling pathway (AID 1159526; calls by dose curve)
[10] = biological target: Retinoic acid receptor RXR-alpha (Homo sapiens) (UniProt P19793); test: qHTS assay to identify small molecule agonists of the RXR signaling pathway (AID 1159527; calls by dose curve; further: nearly all actives have a fitted effect of over 35% in size; further: potency means the concentration at half of the fitted maximal effect)
Sequence of Retinoic acid receptor RXR-alpha (Homo sapiens) (P19793 whole entry, looked up): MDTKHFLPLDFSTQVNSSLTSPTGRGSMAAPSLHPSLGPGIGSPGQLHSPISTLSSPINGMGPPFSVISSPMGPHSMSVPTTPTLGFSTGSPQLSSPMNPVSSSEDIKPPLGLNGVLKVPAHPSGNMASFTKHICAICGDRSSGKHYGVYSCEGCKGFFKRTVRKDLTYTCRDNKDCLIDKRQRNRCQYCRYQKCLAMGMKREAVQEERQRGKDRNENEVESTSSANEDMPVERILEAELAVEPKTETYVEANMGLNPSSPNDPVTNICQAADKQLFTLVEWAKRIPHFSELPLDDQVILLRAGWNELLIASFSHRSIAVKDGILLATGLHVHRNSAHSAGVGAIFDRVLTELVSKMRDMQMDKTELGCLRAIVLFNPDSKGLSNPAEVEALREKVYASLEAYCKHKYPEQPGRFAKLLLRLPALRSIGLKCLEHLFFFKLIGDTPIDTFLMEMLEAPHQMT
Method in brief: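 GeneBLAzer RXR-alpha-UAS-bla HEK 293T cells in medium with 2% charcoal-stripped FBS, pre-incubated 5 hr at 37 C, then exposed to compounds 16 hr. Beta-lactamase reporter read by FRET substrate, 2 hr room temperature, 460/530 nm emission.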

[11] = qHTS assay to identify small molecule agonists of the RXR signaling pathway - cell viability counter screen (AID 1159529); further: nearly all actives have a fitted effect of over 50% in size
Method in brief: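 RXR-alpha-UAS-bla HEK 293T cells in medium with 2% charcoal-stripped FBS were preincubated 5 hr, then exposed to compounds for 16 hr at 37 C. Viability was read as CellTiter-Glo luminescence after 30 min at room temperature.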

[12] = qHTS assay to identify small molecule antagonists of the retinoid acid receptor (RAR) signaling pathway - cell viability counter screen (AID 1159551); further: nearly all actives have a fitted effect of over 35% in size
Method in brief: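 Cells (C3RL4) are plated, incubated overnight, dosed with compound in DMSO, then given retinol at 1 uM final. After 6 h at 37 C, CellTiter-Glo is added and luminescence read following 30 min at room temperature.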

[13] = qHTS assay to identify small molecule antagonists of the retinoic acid receptor (RAR) signaling pathway (AID 1159552; further: nearly all actives have a fitted effect of over 50% in size)
Method in brief: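 RARE-luc C3RL4 cells; cpds + 1 uM (final) retinol, 6 hr, 37 C/5% CO2; luciferase reagent, 30 min RT, luminescence readout. Inhibitors of retinol-driven signal scored.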

[14] = qHTS assay to identify small molecule agonists of the retinoic acid receptor (RAR) signaling pathway (AID 1159553); conditions: C3RL4 RARE luciferase reporter, agonist, 6 h; activation: at 73.3 µM (top of the series); further: potency means the concentration at half of the fitted maximal effect
Method in brief: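 Seed C3RL4 reporter cells at 1,000 per well and incubate overnight at 37 C. Add compounds in DMSO, incubate 6 hr. Add luciferase reagent, wait 30 min at room temperature, read luminescence.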

[15] = qHTS assay to identify small molecule antagonists of the estrogen related receptor (ERR) signaling pathway from Tox21 library - cell viability counter screen (AID 1224834); further: nearly all actives have a fitted effect of over 30% in size
Method in brief: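 ERR cells, 2,000/well; 6 h settle at 37 C/5% CO2; pin-tool compound transfer in DMSO; 17.5 h at 37 C; CellTiter-Fluor, 30 min; fluorescence intensity.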

[16] = qHTS assay to identify small molecule antagonists of the constitutive androstane receptor (CAR) signaling pathway - cell viability counter screen (AID 1224837); further: nearly all actives have a fitted effect of over 45% in size
Method in brief: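 Viability was measured with CellTiter-Fluor in a HepG2 line carrying stably transfected hCAR and a CYP2B6-2.2kb construct. Cells were exposed for 23 hr at 37 C to 15 compound concentrations with 50 nM CITCO as agonist.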

[17] = biological target: Nuclear receptor ROR-gamma (Homo sapiens) (UniProt P51449); test: qHTS assay to identify small molecule antagonists of the retinoid-related orphan receptor gamma (ROR-gamma) signaling pathway (AID 1159521)
Method in brief: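 Tet-on RORγ CHO cells carrying a ROR response element–luciferase reporter were pretreated with compounds for 2 h, then induced with 1 uM (final) doxycycline hyclate for 16 h at 37 C. Antagonism was read as decreased ONE-Glo luminescence.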

[18] = biological target: Luciferin 4-monooxygenase (Photinus pyralis) (UniProt P08659); test: qHTS assay to identify small molecule inhibitors of firefly luciferase (AID 1224835); further: nearly all actives have a fitted effect of over 25% in size
Sequence of Luciferin 4-monooxygenase (Photinus pyralis) (P08659 whole entry, looked up): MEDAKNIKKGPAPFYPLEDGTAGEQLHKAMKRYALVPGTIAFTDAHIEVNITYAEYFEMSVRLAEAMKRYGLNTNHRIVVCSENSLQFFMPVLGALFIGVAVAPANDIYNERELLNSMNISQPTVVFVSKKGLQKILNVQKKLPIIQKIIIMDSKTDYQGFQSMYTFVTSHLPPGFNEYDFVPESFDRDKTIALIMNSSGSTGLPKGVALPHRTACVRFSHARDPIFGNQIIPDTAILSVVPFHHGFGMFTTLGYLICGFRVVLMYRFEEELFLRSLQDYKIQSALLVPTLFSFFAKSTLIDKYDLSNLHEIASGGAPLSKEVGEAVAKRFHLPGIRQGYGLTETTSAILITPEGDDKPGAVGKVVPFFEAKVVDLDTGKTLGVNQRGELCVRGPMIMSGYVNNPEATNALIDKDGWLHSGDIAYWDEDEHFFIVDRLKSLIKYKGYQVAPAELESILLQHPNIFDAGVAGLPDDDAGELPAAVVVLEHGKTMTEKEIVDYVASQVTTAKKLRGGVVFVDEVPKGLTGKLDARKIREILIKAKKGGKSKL
Method in brief: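 Quantitative HTS format; KM concentrations of both substrates. Purified P. pyralis FLuc activity quantified from luminescence images.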

[19] = qHTS assay to identify small molecule agonists of the constitutive androstane receptor (CAR) signaling pathway - cell viability counter screen (AID 1224836); further: nearly all actives have a fitted effect of over 45% in size
Method in brief: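 HepG2 cells stably carrying hCAR and a CYP2B6-2.2kb reporter were plated 4 h, then given compounds at 15 concentrations plus PK11195 (final 0.75 uM). After 23 h at 37 C, viability was read by CellTiter-Fluor fluorescence.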

[20] = biological target: Nuclear receptor subfamily 1 group I member 3 (Homo sapiens) (UniProt Q14994); test: qHTS assay to identify small molecule antagonists of the constitutive androstane receptor (CAR) signaling pathway (AID 1224838);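 further: HepG2 cells stably expressing hCAR with CYP2B6 luciferase reporter stimulated by CITCO; nearly all actives have a fitted effect of over 40% in size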
Sequence of Nuclear receptor subfamily 1 group I member 3 (Homo sapiens) (Q14994 whole entry, looked up): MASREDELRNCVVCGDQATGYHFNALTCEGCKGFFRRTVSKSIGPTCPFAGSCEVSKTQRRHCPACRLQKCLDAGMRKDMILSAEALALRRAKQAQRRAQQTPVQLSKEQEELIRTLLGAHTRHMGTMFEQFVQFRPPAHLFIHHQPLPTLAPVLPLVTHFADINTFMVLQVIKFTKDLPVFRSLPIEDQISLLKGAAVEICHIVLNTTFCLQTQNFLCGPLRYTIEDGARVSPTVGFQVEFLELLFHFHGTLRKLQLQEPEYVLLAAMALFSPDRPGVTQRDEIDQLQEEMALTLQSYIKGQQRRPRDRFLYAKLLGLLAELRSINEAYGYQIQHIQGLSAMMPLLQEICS
Method in brief: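 Antagonist mode used CITCO at a final 50 nM to activate CAR in human hepatoma HepG2 cells carrying stable hCAR and a 2.2 kb CYP2B6 promoter-luciferase construct. Compounds were tested at 15 concentrations over 24 h, with luminescence as the end point.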

Measured: Potency

O=C(c1ccc2c(c1)C(=O)OC2=O)c1ccc2c(c1)C(=O)OC2=O
inactive: [1] | [2] | [3] | [4] | [5] | [6] | [7] | [8] | [9] | [10] | [11] | [12] | [13] | [14] | [15] | [16]

O=C(O)c1ccccc1C(=O)Nc1ccc(S(=O)(=O)Nc2nccs2)cc1
inactive: [1] | [2] | [3] | [4] | [5] | [6] | [7] | [17] | [8] | [9] | [11] | [12] | [14] | [18] | [19] | [16] | [20]

CC(C)C(=O)c1ccccc1
inactive: [1] | [2] | [3] | [4] | [5] | [6] | [7] | [8] | [9] | [10] | [11] | [12] | [13] | [14] | [15] | [18] | [19] | [16]

CCNC(=O)/C=C/c1cccc(Br)c1
active: [14] 15 µM
inactive: [1] | [3] | [4] | [5] | [6] | [7] | [8] | [9] | [10] | [11] | [12] | [13] | [15] | [20]

CCN1CN(CC)CN(CC)C1
inactive: [1] | [2] | [3] | [4] | [5] | [6] | [7] | [8] | [9] | [10] | [11] | [12] | [13] | [14] | [18] | [19] | [16]

CC(=O)c1ccc(OCC(=O)N2CCCCC2)cc1
active: [14] 13.3 µM
inactive: [1] | [2] | [3] | [4] | [5] | [6] | [7] | [17] | [8] | [9] | [11] | [12] | [13] | [15] | [16] | [20]

CCCCCCCCCCC
active: [10] 12.3 µM
inactive: [1] | [3] | [4] | [5] | [6] | [7] | [8] | [9] | [11] | [12] | [13] | [14] | [15] | [19] | [16] | [20]

CCNC(=O)NCCCOc1cccc(CN2CCCCC2)c1
inactive: [1] | [2] | [3] | [4] | [5] | [6] | [7] | [8] | [9] | [11] | [12] | [13] | [14] | [15] | [18] | [19]

O=S(=O)(O)SSS(=O)(=O)O
inactive: [1] | [2] | [3] | [4] | [5] | [6] | [7] | [17] | [8] | [9] | [11] | [12] | [14] | [15] | [19] | [16] | [20]

O=C(/C=C/c1ccccc1)NCCO
inactive: [1] | [2] | [3] | [4] | [5] | [6] | [7] | [8] | [9] | [10] | [11] | [12] | [13] | [14] | [19] | [16] | [20]

CCCCCCCCC(=O)OCC
inactive: [1] | [2] | [3] | [4] | [5] | [6] | [7] | [8] | [9] | [10] | [11] | [12] | [13] | [14] | [15] | [18] | [19] | [16]

CCCCC(CC)C(=O)OC(C)C (stereo unspecified)
inactive: [1] | [3] | [4] | [5] | [6] | [7] | [8] | [9] | [11] | [12] | [13] | [14] | [18] | [16]

CCCCCCCCCOCC1CO1 (stereo unspecified)
inactive: [1] | [2] | [3] | [4] | [5] | [6] | [7] | [17] | [8] | [9] | [11] | [12] | [13] | [14] | [19] | [16] | [20]

CC(=O)c1ccc2c(c1)CCCC2
inactive: [1] | [3] | [4] | [5] | [6] | [7] | [8] | [9] | [10] | [11] | [12] | [13] | [14] | [15] | [19] | [16] | [20]

Nc1cc(C(=O)O)ccc1Cl
inactive: [1] | [2] | [3] | [5] | [6] | [7] | [17] | [8] | [9] | [11] | [12] | [13] | [14] | [18] | [19] | [16]

CC1(N)CCC(C(C)(C)N)CC1 (stereo unspecified)
inactive: [1] | [2] | [3] | [5] | [6] | [7] | [17] | [8] | [9] | [11] | [12] | [13] | [14] | [15] | [18] | [19] | [16]

COc1ccc(NS(=O)(=O)c2ccc(N)cc2)nn1
inactive: [1] | [2] | [3] | [5] | [6] | [7] | [8] | [9] | [10] | [11] | [12] | [14] | [18] | [19] | [16]
